The source of these data is PubChem BioAssay (Tox21).

SMILES strings stand for the structures. Results filed as inconclusive are left out. The source made the active and inactive calls. Calls come from the whole dose curve; as a rule, active = well fitted inhibition curve with a large enough effect in the signal ratio in the repeat runs (not every such curve was filed as active); inconclusive = weak or mixed curves, or effect the other way; inactive = no such curve, though single readings can be large or run the other way; the % refers to the signal ratio.
% is set by controls: 0 for no effect and ±100 for the full control effect.

The experiment deals with Bile acid receptor (Homo sapiens) (UniProt Q96RI1). The experiment can be described thus: qHTS assay to identify small molecule antagonists of the farnesoid-X-receptor (FXR) signaling pathway (AID 743217). The note with it: HEK293T FXR-UAS-bla, beta-lactamase ratio, CDCA-stimulated, 16 h; series mostly up to 62.6 µM; activity change, negative = inhibition: at the top concentration. From the text: U.S. Tox21 Program National Center for Advancing Translational Sciences [NCATS] NIH Chemical Genomics Center [NCGC] U.S. Environmental Protection Agency [EPA] National Institutes of Environmental Health Sciences [NIEHS] National Toxicology Program [NTP] U.S. Food and Drug Administration [FDA] Tox21 Assay Overview: The farnesoid-X-receptor (FXR), a nuclear hormone receptor, is highly expressed in liver, intestine, kidney and adrenal cortex. Natural ligands of FXR are the bile acids (Cholic acid, Chenodeoxy cholic acid etc). FXR is an important regulator of diverse metabolic pathways, including the bile acid homeostasis, lipid and glucose metabolisms. FXR regulates the expression of target genes by binding either as a monomer or as a heterodimer with the retinoid X receptor (RXR). Numerous studies have reported that FXR exerts protective function during cholestasis, diabetes, liver regeneration, and cancer. To identify compounds that inhibit FXR signaling, GeneBLAzer FXR-UAS-bla HEK 293T cell line (Invitrogen, Carlsbad, CA) containing a beta-lactamase reporter gene under the control of a UAS response element was used to screen the Tox21 10K compound library.
Sequence of Bile acid receptor (Homo sapiens) (Q96RI1 whole entry, looked up): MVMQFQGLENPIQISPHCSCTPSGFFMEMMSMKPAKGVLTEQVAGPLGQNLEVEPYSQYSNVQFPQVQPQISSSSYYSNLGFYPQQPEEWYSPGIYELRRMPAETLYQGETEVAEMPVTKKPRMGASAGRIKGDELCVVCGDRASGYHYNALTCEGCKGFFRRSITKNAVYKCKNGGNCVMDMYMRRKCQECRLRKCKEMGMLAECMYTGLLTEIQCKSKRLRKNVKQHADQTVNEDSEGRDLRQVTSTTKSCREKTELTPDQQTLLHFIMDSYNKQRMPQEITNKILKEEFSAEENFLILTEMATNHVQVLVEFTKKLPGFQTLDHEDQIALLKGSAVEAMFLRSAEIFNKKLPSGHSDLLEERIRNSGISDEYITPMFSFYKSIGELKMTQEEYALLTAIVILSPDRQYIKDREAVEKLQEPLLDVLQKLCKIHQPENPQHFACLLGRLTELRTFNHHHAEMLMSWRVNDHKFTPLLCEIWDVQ
Tox21 Assay Protocol Summary: FXR-bla cells were dispensed at 5000 cells/5uL/well in 1536-well black wall/clear bottom plates using a Multidrop Combi (Thermo Fisher Scientific, Waltham, MA) dispenser. After the assay plates were incubated at 37C and 5% CO2 for 5 h, 23 nL of compounds dissolved in DMSO, positive controls or DMSO only was transferred to the assay plate by a Pintool station (Kalypsys, San Diego, CA), followed by addition of 1 uL Chenodeoxycholic acid (50 uM, final concentration in the wells). The assay plates were incubated at 37C for 16 h. After 1 uL of LiveBLAzerTM B/G FRET substrate was added using a Bioraptr Flying Reagent Dispenser (FRD) workstation (Beckman Coulter, Indianapolis, IN), the plates were incubated at room temperature for 2 h, and fluorescence intensity was measured by an Envision plate reader (PerkinElmer, Shelton, CT).
For orientation: qHTS replaces the single test concentration by a dilution series.
Take `CCC(C)OC(=O)N1CCCCC1CCO` (stereo not given): the “activity change, negative = inhibition” value is 0.953% (inactive).
`CC(C)CCOC(=O)CC(C)C`: the “activity change, negative = inhibition” value was -2.36% (inactive).
As for `CCC(C)(C)C1CCC(OC)CC1` (stereo not given), the “activity change, negative = inhibition” value was -0.736% (inactive).
The same measure for `CCCC(C)C(=O)O` (stereo not given): 4.46% (inactive).
Next, `Nc1cc(N)cc(C(=O)O)c1`: 1.46% (inactive); `CNC(=O)c1c(I)c(NC(=O)CCCCC(=O)Nc2c(I)c(C(=O)O)c(I)c(C(=O)NC)c2I)c(I)c(C(=O)O)c1I`: -7.7% (inactive); `CCCC(=O)O[C@]1(C(=O)CCl)[C@@H](C)C[C@H]2[C@@H]3CCC4=CC(=O)C=C[C@]4(C)[C@@]3(F)C(=O)C[C@@]21C`: -14.6% (inactive).
Next, `Cc1cc(C)cc(OCC2CNC(=O)O2)c1` (stereo not given): -0.844% (inactive).
For the molecule `CCCC(C)CO` (stereo not given), the “activity change, negative = inhibition” value was 0.665% (inactive).
Take `C=CC(=O)N1CCOCC1`: the “activity change, negative = inhibition” value was 3.17% (inactive).
Next, `CCCCCCCCCCCl`: 0.253% [at 81.1 µM] (inactive); `OCC(CO)(CO)COCC(CO)(CO)CO`: 2.93% (inactive); `c1ccc(SCCSc2ccccc2)cc1`: -0.0627% (inactive).
The same measure for `C1COCCO1`: 0% [at 81.1 µM] (inactive); for `CC1=CC(C)C(C=O)C(C)C1` (stereo not given): 1.99% (inactive); for `COC(=O)C1=C(C)NC(C)=C(C(=O)OCC(C)=O)C1c1ccccc1[N+](=O)[O-]` (stereo not given): 3.71% (inactive).
`Nc1[nH]c(=O)ncc1F`: the “activity change, negative = inhibition” value was 1.03% (inactive).
`CN(C)CCn1nnnc1SCC1=C(C(=O)O)N2C(=O)[C@@H](NC(=O)Cc3csc(N)n3)[C@H]2SC1`: the “activity change, negative = inhibition” value is 8.32% (inactive).
Take `C=CCn1c(=O)n([C@@H]2O[C@H](CO)[C@@H](O)[C@H]2O)c2nc(N)[nH]c(=O)c21`: the “activity change, negative = inhibition” value is 4.69% (inactive).
The same measure for `Nc1ccn(C2CO[C@H](CO)O2)c(=O)n1` (stereo not given in full): 0.777% (inactive); for `CC1CCN(CCCC(=O)c2ccc(F)cc2)CC1`: -10.8% (inactive).
Next, `NS(=O)(=O)c1cc(C2(O)NC(=O)c3ccccc32)ccc1Cl` (stereo not given): 4.77% (inactive).
Next, `O=C(O)c1ccccc1S`: 8.75% (inactive).
Take `C=CCSCC1Nc2cc(Cl)c(S(N)(=O)=O)cc2S(=O)(=O)N1` (stereo not given): the “activity change, negative = inhibition” value was 5.84% (inactive).
For the molecule `CCC(=O)/C=C/c1ccc(OC)cc1`, the “activity change, negative = inhibition” value is -1.41% (inactive).
The same measure for `COc1cc(CCC(C)=O)ccc1O`: 1.34% (inactive).
Next, `Nc1ccc2cc(S(=O)(=O)O)ccc2c1`: 0.42% (inactive).
The same measure for `CC1(C)SC(C)(C)SC(C)(C)S1`: 0% (inactive); for `Nc1nc2c(ncn2CCC(CO)CO)c(=O)[nH]1`: 1.15% (inactive); for `c1ccc(CCCc2ccccn2)cc1`: 4.02% (inactive).
Consider `NS(=O)(=O)c1cc2c(cc1Cl)NC(CSCc1ccccc1)=NS2(=O)=O`, for which the “activity change, negative = inhibition” value was 6.7% (inactive).
Turning to `O=C(O)c1ccccc1-c1ccc(C(F)(F)F)cc1`, the “activity change, negative = inhibition” value was 6.77% (inactive).
Consider `O=[N+]([O-])c1ccc(Oc2ccc([N+](=O)[O-])cc2)cc1`, for which the “activity change, negative = inhibition” value was 4.53% [at 81.1 µM] (inactive).
Next, `Cc1ccccc1Br`: 3.14% (inactive); `Cc1ncc(CSSCc2cnc(C)c(O)c2CO)c(CO)c1O`: 4.67% (inactive).
Consider `COC(C(=O)O)c1ccccc1` (stereo not given), for which the “activity change, negative = inhibition” value is 5.47% (inactive).
The same measure for `NC(N)=NS(=O)(=O)c1ccc(N)cc1`: 2.1% (inactive).
Next, `CCCCNc1ccccc1`: 2.1% (inactive).
Next, `Cc1c(C)n(CCN(C)C)c2ccc(C(=O)OCCN(C)C)cc12`: 0.436% (inactive); `CCOC(=O)[C@H](CCc1ccccc1)N[C@@H](C)C(=O)N1CCC[C@H]1C(=O)O`: -4.64% (inactive).
